# ChEMBL document CHEMBL3988442, “University of Dundee, Small-Polar-MMV Screening Library” (2021)
# How the values were obtained:
# [1] = molecular target: T1, Aspartate--tRNA(Asp/Asn) ligase (Mycobacterium tuberculosis (strain ATCC 25618 / H37Rv)) (UniProt P9WFW3); assay: Assay for Asp RNA synthetase-1 from Mycobacterium tuberculosis; type: functional; set-up: scale not given: direction of the effect not stated beside the values; conditions: 30 µM; also: in the data most compounds retested in dose-response had high values
# T1 sequence (whole entry): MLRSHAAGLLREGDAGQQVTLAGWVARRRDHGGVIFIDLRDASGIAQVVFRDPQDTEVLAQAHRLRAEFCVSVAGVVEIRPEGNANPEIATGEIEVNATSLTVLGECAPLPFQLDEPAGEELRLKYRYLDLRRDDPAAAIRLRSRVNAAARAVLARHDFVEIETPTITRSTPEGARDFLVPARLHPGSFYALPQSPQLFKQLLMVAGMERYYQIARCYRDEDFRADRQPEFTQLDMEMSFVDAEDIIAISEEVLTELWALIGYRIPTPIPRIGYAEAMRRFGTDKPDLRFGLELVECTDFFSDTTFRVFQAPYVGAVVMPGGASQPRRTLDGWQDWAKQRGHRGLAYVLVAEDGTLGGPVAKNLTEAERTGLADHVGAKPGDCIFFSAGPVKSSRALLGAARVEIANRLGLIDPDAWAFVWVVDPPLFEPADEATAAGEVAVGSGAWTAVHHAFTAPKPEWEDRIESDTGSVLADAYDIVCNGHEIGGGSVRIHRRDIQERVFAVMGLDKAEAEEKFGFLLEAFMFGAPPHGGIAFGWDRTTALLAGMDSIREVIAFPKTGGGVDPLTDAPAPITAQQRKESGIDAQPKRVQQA
# [2] = molecular target: Shiga toxin 2 (Escherichia coli O157:H7) (UniProt P09385+P09386); assay: E. coli 0.157:H7 Shiga Toxin SOP - stx2 screening assay; type: functional; set-up: scale not given: direction of the effect not stated beside the values; conditions: 30 µM
SMILES,Percent Effect [1] [%],Percent Effect [2] [%]
COCCC(=O)N1CCCC2(CCC(=O)N2CCOC)CC1 (centres undefined),0.751,-11.1
CC(C)C(=O)N1CCN(C(=O)c2cc(C(C)C)on2)[C@H]2CS(=O)(=O)C[C@H]21,-1.39,-14.2
CC1CN(C)c2ccccc2CN1C(=O)c1ccc[nH]1 (centres undefined),4.95,-9.14
CCn1cc(CN2CCCN(C(=O)CCc3ccncc3)CC2)cn1,0.516,-80.5
O=C(CN1CCCCC1Cn1cncn1)NCCC1=CCCCC1 (centres undefined),2.88,11.4
O=C(Nc1ccccc1)C1CN(CC2CC2)CC12CCOCC2 (centres undefined),0.903,-13.2
CCN(C(=O)Nc1cccnc1OC)C1CC1,-1.21,-24.9
c1cnc(-c2cnc(N3CCSCC3)nc2C2CC2)cn1,1.07,4.88
Cc1ncnc2c1CCN(Cc1ccccn1)CC2,1.8,-19.4
Cc1nn(CC(=O)N2CCCCC2Cn2cccn2)c(C)c1Cl (centres undefined),-0.127,-13.2
Cc1ccc(CCNC(=O)N2CCCC(Cc3nccn3C)C2)cn1 (centres undefined),-1.82,-13.3
CN(C)c1ccccc1C(=O)N1C[C@@H](CN2CCCCC2)[C@@H](CO)C1,-5.26,17.7
O=C(CC1CC1)NCc1cn2c(n1)CN(C(=O)c1cccnc1)CC2,3.04,-29.1
CCc1nc2n(n1)CC(NCC(=O)Nc1nccs1)CC2 (centres undefined),-2.71,2.48
COCCNC(=O)[C@H]1CN(Cc2nccs2)C[C@H]2OCC[C@@H]12,-4.08,1.98
CN(C)c1ccc(CNC(=O)c2ccc(Cl)cc2F)cc1,-7.82,0.494
Cc1nc2ccccc2c(=O)n1CCC(=O)N1CCSCC1,1.9,7.96
